Rango release inh: inhibitors of RanGTP-induced Rango-importin beta complex dissociation. O95149+P62826. Biochemical FRET Rango-importin beta, RanGTP-induced dissociation. Potency, µM (series often up to 46.1 µM), for the others: top-dose activity change, negative = inhibition. hit rate 0.071% among 340,000. AID 540253; note: % of control where 0% means no effect; nearly all actives have a fitted effect of over 45% in size
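Quantitative HTS using a FRET biosensor: 0.1 uM Rango, 0.25 uM importin beta, 0.6 uM Ran, 2 mM GTP, 0.2 uM RCC1 final, PBS with DTT, Tween-20 and BSA. Post-read taken 45 min after Ran addition.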
TDP1 inh: TDP1 (human) enzyme inhibition | Q9NUW8 | recombinant TDP1, AlphaScreen DNA substrate cleavage | Potency, µM (series often up to 130 µM), for the others: at the highest dose activity change, negative = inhibition, hits mostly inhibitors | hit rate 0.28% among 350,000 | AID 485290; active = well fitted curve in the direction sought with a large enough effect; inconclusive = small, poorly fitted or top-dose-only effect, or another doubt; inactive = no such curve, though single readings can be large; an effect the other way counts as inactive or inconclusive; note: % is set by controls: 0 for no effect and ±100 for the full control effect; nearly all actives have a fitted effect of over 40% in size
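Enzyme-compound mixtures sat 15 min at room temperature, followed by a 5 min reaction with 15 nM final substrate and 10 min with AlphaScreen beads. Recombinant human Tdp1 was used at 1 nM final.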
Rango complex inh: prevents formation of the Rango-importin beta complex. Rango CFP/YFP FRET sensor + importin beta, 45 min. Potency, µM (doses to about 92.2 µM), inactives show at the top dose inhibition of complex formation. hit rate 0.031% among 340,000. AID 540263;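 note: 0% = DMSO wells and 100% = buffer wells lacking importin beta; nearly all actives have a fitted effect of over 15% in size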
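FRET biosensor (snurportin 1 IBB flanked by EYFP and cerulean), 50 nM, with compound 5 min, then 0.125 microM importin beta in PBS, 1 mM DTT, 0.02% Tween-20, 0.1% BSA. CFP/YFP ratio read after 45 min at room temperature; pre-read flags interference.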
ClpP mod: qHTS Assay for Activators of ClpP; ATP-dependent Clp protease proteolytic subunit (Bacillus subtilis (strain 168)), P80244; purified B. subtilis ClpP, FRET peptide cleavage, 20 min; Potency, µM (titrated, usually from 57.5 µM), inactives show at the highest dose activity change, negative = active; hit rate 1.9% among 340,000; AID 651965, 2013; active = well fitted falling curve with a large enough effect; inconclusive = small, poorly fitted or top-dose-only effect; inactive = no such curve, though single readings can be large or run the other way; note: the source files actives as falling curves though it sought activators and does not explain the sign; nearly all actives have a fitted effect of over 65% in size
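FRET quenching reversal measured ClpP activation: 10 microg/mL B. subtilis ClpP at pH 8 with the FRET-FV decapeptide, read at 430 nm after 320 nm excitation. The 20-min minus 0-min signal was scaled between DMSO/no-enzyme wells and ADEP (5.8 microM final).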
TSG101-PTAP inh: blocks PTAP/TSG101 interaction to inhibit HIV-1 budding; 340,000 tested, under 10 active; Fluorescence polarization, FITC-PTAP peptide / Tsg101 binding; Q99816; Potency, µM (top dose mostly 115 µM), inactives show top-dose activity change, negative = inhibition, hits mostly inhibitors; active = well fitted inhibition curve with a large enough effect in the main read-out, with a control signal flat, not every such curve was filed as active; inconclusive = small, poorly fitted or top-dose-only effect, or effect the other way, or a change in a side signal; inactive = no such curve, though single readings can be large or run the other way; note: % of control where 0% means no effect
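Fluorescence anisotropy tracks displacement of a FITC-tagged PTAP peptide (50 nM) from the Tsg101 binding domain (10 uM), following a 20 min room-temperature incubation at pH 7.5.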
ALOX12 inh: inhibitors of human 12S-lipoxygenase ALOX12. P18054. purified 12hLO, xylenol orange hydroperoxide absorbance. Potency, µM (highest dose often 108 µM), for inactives: at the highest dose activity change, negative = inhibition, hits mostly inhibitors. hit rate 1.1% among 580,000. AID 1671190; active = well fitted curve in the direction sought with a large enough effect; inconclusive = small, poorly fitted or top-dose-only effect, or another doubt; inactive = no such curve, though single readings can be large; an effect the other way counts as inactive or inconclusive; note: % is set by controls: 0 for no effect and ±100 for the full control effect
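Hydroperoxide product was detected by ferrous iron/xylenol orange as the 573 to 405 nm absorbance ratio. Arachidonic acid at 40 uM (final) was turned over for 30 min at room temperature by 150 nM human 12hLO, pH 7.0 Hepes buffer, after 15 min compound preincubation.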
Starred values were filed as active, the others as inactive; u = inconclusive; x = no result shown; ! = not active in a repeat; [ ] = remark or other dose. Shown are actives, neighbours in structure and some others; about 2.4% of the full set was active somewhere. Unless noted, calls come from the whole dose curve. Potency is the fitted concentration of half-maximal effect.

SMILES	Rango release inh	TDP1 inh	Rango complex inh	ClpP mod	TSG101-PTAP inh	ALOX12 inh
CCN1C(=O)CCC2(C(=O)N3CCc4ccccc4C3)CCCC=C12 (stereo not drawn)	x	x	x	x	x	65.0%
CCN(CC(=O)Nc1cc(Cl)ccc1C)C(=O)c1cc([N+](=O)[O-])ccc1N1CCOCC1	9.2%	x	-3.6%	1.8%	-0.6%	u
Cc1c(P(=O)(c2ccccc2)c2ccccc2)c2ccccc2n1C	x	1.5%	x	x	x	20µM*
CC(=O)c1ccc(NC(=O)c2ccccc2-c2ccccc2)cc1	x	x	x	x	x	-5.4%
Fc1cccc(CCN2C(=S)NC[C@@H]2CC2CCCCC2)c1	-0.9%	2.5%	7.3%	0.1%	0.2%	39.8µM*
CCC(CC)NC(=O)COC(=O)c1ccc2ccccc2n1	x	x	x	x	x	6.31µM*
COc1cc(/C(C)=N/NC(=O)c2ccc(CSc3nncn3C)cc2)cc(OC)c1OC	2.5%	1.2%	-3.1%	-0.8%	-3.0%	0.5%
N#Cc1nc(-c2ccc(F)cc2)oc1N1CCN(C(=O)c2ccco2)CC1	1.1%	-14.4%	3.5%	3.16µM*	0.1%	u
COc1ccc(NC(=O)N2CCCCCC2c2nc(-c3cccnc3)no2)cc1 (stereo not drawn)	x	x	x	x	x	27.4%
O=C(NCCc1nc(-c2ccccc2)no1)c1cc(=O)c2cc(Cl)ccc2o1	x	x	x	x	x	37.1%
COc1ccccc1C(C)NC(=O)CN1CCN(c2ccc([N+](=O)[O-])c3cnccc23)CC1 (stereo not drawn)	x	x	x	x	x	11.2µM*
C=CCn1c(SCC(=O)N2c3ccccc3Sc3ccccc32)nnc1-c1ccco1	31.7%	x	1.3%	x	-2.1%	22.4µM*
COc1ccc(C2(O)CC3CCC(C2)N3c2nc(C)cc(C)c2C#N)cc1 (stereo not drawn)	-3.8%	-2.6%	-0.4%	28.2µM*	-2.5%	29.2%
COc1cc(/C=N/Nc2nc(Nc3ccc(C)cc3)nc(-n3nc(C)cc3C)n2)cc(OC)c1OC	8.4%	5.6%	3.6%	28.2µM*	-1.4%	-17.0%
O=C(Cc1cccc(F)c1)N1CCN(c2cc(C(F)(F)F)ncn2)CC1	x	x	x	x	x	26.7%
COc1ccc(C(=O)COC(=O)c2ccc(Cl)nc2)cc1OC	12.0%	-5.5%	0.8%	22.4µM*	-1.5%	8.5%
COC(=O)c1ccc(COc2ccc(/C=N/O)cc2OC)cc1	x	x	x	x	x	17.5%
CCn1c(/C=C/c2ccc(O)c(O)c2)nc2ccccc2c1=O	u	-4.0%	u	-2.6%	-2.9%	14.1µM*
Cc1ccc(NC(=O)CN2C(=O)S/C(=C\c3cccn3-c3cccc(C(=O)O)c3)C2=O)c(C)c1	-3.8%	50.1µM*	-0.1%	-5.3%	-7.9%	x
CC1(C)CC(=O)C2=C(C1)OC(N)=C(C#N)C2c1ccc(-c2cc(Cl)ccc2Cl)o1 (stereo not drawn)	x	x	x	x	x	10.7%
CN(Cc1ccc2nsnc2c1)Cc1cn(-c2ccccc2)nn1	x	x	x	x	x	25.7%
Cc1nc(Nc2ccccc2F)c2oc3ccccc3c2n1	-4.2%	x	5.6%	-0.5%	-1.1%	-64.7%
Cc1nn(Cc2ccc(F)cc2)c(C)c1NC(=O)c1cc2ncc(Br)cn2n1	-5.8%	31.6µM*	-0.2%	-0.7%	1.1%	-8.3%
O=C(C1COc2ccccc2O1)N1CCN(S(=O)(=O)c2cc(F)ccc2F)CC1 (stereo not drawn)	u	-0.3%	-0.5%	-1.6%	-6.9%	u
O=C(NCC1(N2CCCCC2)CCCCC1)C1CC(=O)N(c2ccc3c(c2)OCCO3)C1 (stereo not drawn)	-1.8%	2.9%	2.4%	8.91µM*	-0.7%	-22.1%
SMILES	Rango release inh	TDP1 inh	Rango complex inh	ClpP mod	TSG101-PTAP inh	ALOX12 inh
Cc1ccc(C)c2[nH]c(=O)c(C(c3nnnn3C3CCCC3)N3CCOCC3)cc12 (stereo not drawn)	-9.3%	-0.5%	-5.6%	25.1µM*	-3.5%	-20.3%
CC(=O)NS(=O)(=O)c1ccc(NC(=O)c2ccc(NC(=O)c3cccs3)cc2)cc1	8.2%	44.7µM*	-0.2%	0.4%	-1.9%	-4.2%
Cc1ccsc1-c1[nH]nc2ncc(-c3cn[nH]c3)nc12	x	x	x	x	x	40.5%[176 µM]
CCCN(CC(=O)Nc1ccc(F)c(F)c1F)C(=O)c1cc([N+](=O)[O-])ccc1N1CCOCC1	9.3%	5.7%	-0.3%	22.4µM*	-1.0%	-13.5%
Cc1ccc(-c2cc(N3CCCN(C(=O)c4ccccc4F)CC3)n[nH]2)cc1C	x	x	x	x	x	-8.7%
Cc1ccc(OCCC(=O)OCC(=O)Nc2ccc3[nH]c(=O)[nH]c3c2)cc1	19.3%	-6.5%	1.5%	-1.9%	2.5%	-2.8%
CCOC(=O)COc1ccccc1/C=N\NC(=O)c1cc2c(ccc3ccccc32)o1	u	3.5%	2.3%	28.2µM*	0.3%	-4.0%
CCOCCCNc1ncnc2c1[nH]c1ccccc12	-4.4%	6.6%	5.8%	15.8µM*	-5.3%	0.0%
Cc1cc(C)n2nc(SCC(=O)N3CCN(c4ccccc4)CC3)nc2n1	2.7%	1.8%	2.2%	31.6µM*	-0.3%	u
CC(C)c1ccc2oc(-c3ccc(N)cc3O)nc2c1	x	x	x	x	x	35.5µM*
COc1ccc(C(=O)N2C(C(=O)N3CCCC3)COC23CCN(C(=O)CC(C)(C)C)CC3)cc1 (stereo not drawn)	x	x	x	x	x	28.6%
Cc1cccc(C(=O)OCC(=O)NC(=O)c2ccccc2)c1O	-1.5%	0.4%	2.2%	12.6µM*	-1.2%	12.3%
Cc1cccn2c(=O)c3cc(C#N)c(=N)n(CCN4CCOCC4)c3nc12	8.2µM*	2.3%	u	15.8µM*	-1.2%	x
Cc1ccc(/C(N)=N/OC(=O)CCCc2ccccc2)cc1	0.5%	50.1µM*	-2.6%	-1.4%	0.3%	36.4%
COc1ccc(Nc2nc(-c3ccc4c(c3)NC(=O)CO4)cs2)cc1	2.9%	2.6%	u	x	-1.2%	u
CN(C)[C@@H]1CN(Cc2ccccc2F)CC[C@@H]1CNC(=O)C1CC1	x	x	x	x	x	20.9%
COc1cc2c(cc1OC)C1=NC(=O)CN1C(SCc1ccccc1C)=N2	-9.2%	5.9%	-2.4%	17.8µM*	-4.3%	0.0%
COc1cccc(CN2Cc3cc(NS(=O)(=O)c4ccccc4)ccc3OCC2=O)c1OC	x	x	x	x	x	10µM*
O=C(O)CCCC(=O)Nc1ccc(OCc2nc3ccccc3s2)cc1	-13.3%	x	0.0%	x	0.0%	u
O=C1NC(=Nc2ccc3ccccc3c2)S/C1=C/c1ccco1	-9.8%	0.6%	u	-1.5%	1.9%	31.6µM*
CCOc1cc(/C=N/NC(=O)c2cc3c(ccc4ccccc43)o2)ccc1O	0.3%	0.4%	-1.1%	-11.4%	1.2%	-7.8%
Cc1cc(O)c(C=O)c2c1C(=O)Oc1c(C)c(O)c3c(c1O2)C(O)OC3=O (stereo not drawn)	x	7.94µM*	x	x	x	x
COc1ccc(CCn2c(N)c(C#N)c3nc4ccccc4nc32)cc1OC	u	4.4%	u	u	0.7%	0.0%
Cc1ccc(C(=O)NNC(=S)NC(=O)COc2ccccc2)cc1	2.5%	3.9%	1.1%	-6.0%	-1.3%	u
